Screens deposited in PubChem by National Center for Advancing Translational Sciences (NCATS).
Shown are actives, neighbours in structure and some others; about 7.9% of the full set was active somewhere.
KB-V1 cytotox: kills drug-selected multidrug resistant KB-V1 cells; KB-V1 MDR cells viability, CellTiter-Glo, 72 h; Potency, µM (doses to about 46.1 µM), actives largely listed as cytotoxic; 400,000 compounds, 3.4% hits; further: on the % scale 0 is the no-effect control and ±100 the full control effect; nearly all actives have a fitted effect of over 60% in size
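KB-V1 MDR subline cells in DMEM (phenol-red free, 10% FBS) exposed to compounds in qHTS concentration series for 72 h at 37 degrees C. Viability read by CellTiter-Glo luminescence; concentration-effect curves fitted after normalization and correction.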
MCF10A rerep: induces DNA re-replication in MCF 10a normal breast cells; MCF 10A DNA re-replication, Hoechst nuclear intensity, 48 h; 350,000 compounds, 2.9% hits; Potency, µM (doses to about 46.1 µM), inactives show at the highest dose activity, positive = re-replication, actives largely listed as activators; further: % of control where 0% means no effect; nearly all actives have a fitted effect of over 50% in size
SW480 rereplic: inducers of DNA re-replication in SW480 colon cancer cells. SW480 DNA re-replication, Hoechst DNA content imaging, 48 h. Potency, µM (top dose mostly 46.1 µM), without a hit: top-dose re-replication activation, usual class: activators. 340,000 compounds, 1.8% hits. AID 624297; further: % of control where 0% means no effect; nearly all actives have a fitted effect of over 55% in size
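Per well, 250 cells were exposed to pinned compound for 48 hr. Nuclear DNA was visualised with Hoechst (40 min, 37 C) and total object intensity recorded by fluorescence scanning.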
HT1080NT lethal: kills 2HG-producing HT-1080-NT fibrosarcoma cells. AID 686970. Potency, µM (series often up to 46.1 µM), inactives show at the highest dose activity, negative = less viability, hits mostly cytotoxic. 360,000 compounds, 1.6% hits. HT-1080-NT fibrosarcoma viability, CellTiter-Glo ATP luminescence, 48 h;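 further: NT is the 2HG producing partner of a matched IDH1 knockdown line; 0% = DMSO-treated cells and -100% = media-only wells without cells; nearly all actives have a fitted effect of over 55% in size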
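Toxicity toward the 2HG-producing NT line was scored as %Activity, normalised to DMSO and no-cell wells, from CellTiter-Glo luminescence after 48 hours' treatment.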
HT1080 IDH1KD tx: toxicity to HT-1080 IDH1 knockdown cells (counter line) | HT-1080 IDH1 knockdown viability, ATP luminescence, 48 h | Potency, µM (top dose mostly 46.1 µM), for the others: at the top dose activity, negative = toxicity, hits mostly cytotoxic | 360,000 compounds, 2% hits | AID 686971;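 further: 0% = DMSO wells and -100% = cell-free medium wells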
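In this qHTS, HT-1080 cells depleted of IDH1 are exposed for 48 h at 37 °C to compound titrations. Toxicity is scored from CellTiter-Glo luminescence, with DMSO as full viability and medium alone as none.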
KB-3-1 cytotox: kills parental KB-3-1 adenocarcinoma cells; 400,000 compounds, 1.4% hits; KB-3-1 viability, CellTiter-Glo ATP luminescence, 72 h; Potency, µM (highest dose often 46.1 µM), most hits filed as cytotoxic; further: on the % scale 0 is the no-effect control and ±100 the full control effect; nearly all actives have a fitted effect of over 60% in size
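Cytotoxicity in the drug-sensitive parental line KB-3-1 was scored as loss of CellTiter-Glo luminescence following 72 h incubation with compound. Values come from curve fitting of normalized concentration-response data.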
Starred values were filed as active, the others as inactive; i = inactive; ? = inconclusive; nt = no result shown; [ ] = dose if it differs, or a comment. The call rests on the fitted dose curve; in most records, active means well fitted curve in the direction sought with a large enough effect; inconclusive means small, poorly fitted or top-dose-only effect, or another doubt; inactive means no such curve, though single readings can be large; an effect the other way counts as inactive or inconclusive. Potency means the concentration at half of the fitted maximal effect.

SMILES | KB-V1 cytotox | MCF10A rerep | SW480 rereplic | HT1080NT lethal | HT1080 IDH1KD tx | KB-3-1 cytotox
COc1ccc2c(c1OC)C[N+]1([O-])CCc3cc4c(cc3C1C2)OCO4 (stereo unspecified) | i | -21% | -4% | 11% | 10% | i
CCOc1ccc(-c2c(C)n(-c3ccc(OCC)cc3)c3[n+]2CCCCC3)cc1 | i | ? | ? | 15µM* | ? | 1.6µM*
Cc1cccc(C2=NCC(=O)N(CC(=O)NCc3ccco3)c3sc4c(c32)CCCC4)c1 | 23µM* | -1% | 1% | ? | ? | i
O=C(Nc1ccc(F)c([N+](=O)[O-])c1)c1cccn(Cc2ccccc2)c1=O | i | nt | nt | nt | nt | i
Cc1ccccc1-n1c(O)c(C=Nc2ccc(N(C)C)cc2)c(=O)[nH]c1=O | 2.3µM* | 15% | ? | 0% | -1% | i
O=C(CN1CCN(CC(=O)Nc2ccc(OCc3ccccc3)cc2)CC1)Nc1ccc(F)cc1 | 3.7µM* | 28% | 13% | ? | ? | i
C=CCCC[C@@H]1OC(=O)CNC(=O)C([C@@H](C)CC)NC(=O)[C@@H]2CCCN2C(=O)C([C@@H](C)CC)OC(=O)[C@H](Cc2ccccc2)N(C)C(=O)[C@H](C(C)C)NC(=O)C1(C)C (stereo partly specified) | i | nt | nt | ? | ? | ?
Cn1c(O)c(C(=Nc2ccccc2)SCc2ccc(Cl)cc2)c(=O)n(C)c1=O | 5.2µM* | ? | 28% | ? | ? | ?
O=C(CN1CCCCC1)c1cccc(Br)c1 | i | 17% | ? | 2% | 2% | i
C[N+]1(C)C2CC[C@H]1CC(OC(=O)[C@@H](CO)c1ccccc1)C2 (stereo partly specified) | nt | 9% | ? | nt | nt | nt
CCC(=NCC1CCCO1)c1c(O)n(-c2ccccc2)c(=O)[nH]c1=O (stereo unspecified) | i | -16% | 15% | 0% | 0% | i
CC(CO)NC(=O)C1C=C2c3cccc4[nH]cc(c34)CC2N(C)C1 (stereo unspecified) | nt | -4% | -3% | nt | nt | nt
Cc1nn(-c2nccs2)c2c1C(=O)CC(C)(C)C2Br (stereo unspecified) | i | ? | ? | -16% | -29% | i
CC(C(=O)c1c[nH]c2ccccc12)N1CCOCC1 (stereo unspecified) | i | 9% | ? | -2% | -1% | i
O=C(OCc1c(-c2ccccc2)ncc2ccccc12)c1ccc(C(F)(F)F)cc1 | i | -20% | 3% | 8% | 7% | i
CCc1ccccc1NC(=O)c1cccn(Cc2ccccc2F)c1=O | i | nt | nt | nt | nt | i
CCOC(=O)C1(CCc2ccccc2)CCN(Cc2ccc3c(c2)OCCO3)CC1 | ? | 7% | -102% | 23µM* | 16µM* | ?
CC/C(=N\Nc1ccccc1)c1c(O)[nH]c(=O)[nH]c1=O | i | 17% | -20% | ? | 3.3µM* | i
CCN(CC)C1=NC(=[N+](CC)CC)c2ccccc21 | i | ? | ? | ? | 13µM* | 10µM*
Cc1ccc(-n2c(O)c(/C=C3/C(c4ccccc4)=Nc4ccccc43)c(=O)[nH]c2=O)cc1 | ? | 5.2µM* | 3.7µM* | 7.3µM* | ? | 3.7µM*
CCC1(CC)C(=O)NC(=O)N(C)C1=O | nt | 5% | -1% | nt | nt | nt
NCC(=O)c1ccc(Br)cc1 | i | nt | nt | nt | nt | i
CCOC(=O)C1(CCc2ccccc2)CCN(C2CCSCC2)CC1 | ? | 8% | ? | 0% | 11% | i
COc1ccc(N=C(C)c2c(O)[nH]c(=O)[nH]c2=O)cc1 | ? | ? | -91% | ? | ? | i
CCOC(=O)[C@]12Cc3cc4ccccc4cc3[C@H]1N(Cc1ccccc1)C(=O)c1cc(OC)ccc12 | 16µM* | nt | nt | 21µM* | 15µM* | 5.8µM*
SMILES | KB-V1 cytotox | MCF10A rerep | SW480 rereplic | HT1080NT lethal | HT1080 IDH1KD tx | KB-3-1 cytotox
O=C(NCc1cccnc1)c1ccc(COc2ccc3c(c2)CCC3)o1 | 18µM* | ? | 9% | ? | ? | i
CCOC(=O)[C@]12Cc3ccccc3[C@H]1N(CCC(=O)OC)C(=O)c1cc(OC)ccc12 | 9.2µM* | nt | nt | ? | ? | ?
CCC(C)c1ccc(N2C(=O)NC(=O)/C(=C/c3cccn3CCOc3ccc(C)cc3)C2=O)cc1 (stereo unspecified) | i | 21µM* | 17% | ? | -24% | i
CCCCN1C(=O)/C(=C/C=C/c2ccco2)C(=O)NC1=S | i | -8% | -6% | 0% | 12% | i
C=C1CC[C@@]2(O)[C@H]3Cc4ccc(O)c5c4[C@@]2(CCN3CC2CC2)[C@H]1O5 | i | -16% | -1% | -16% | 9% | i
Cc1ccccc1-n1c(O)c(/C=C2/C(c3ccccc3)=Nc3ccccc32)c(=O)[nH]c1=O | 1.5µM* | 5.2µM* | nt | ? | ? | 2.1µM*
CCOC(=O)[C@]12Cc3c(cc(OC)c(OC)c3OC)[C@H]1N(CCC(=O)OC)C(=O)c1ccccc12 | ? | nt | nt | ? | ? | 8.2µM*
Cc1ccccc1NC(=O)CCl | i | 2% | 14% | -11% | -1% | 21µM*
CC1=C(C(=O)Nc2ccccc2)C(c2ccc(C)cc2)N=C(Nc2nc3ccccc3o2)N1 (stereo unspecified) | i | ? | ? | ? | 11µM* | i
CCOc1cc(-c2nc3c(C)cccn3c2NCC2CCCO2)ccc1O (stereo unspecified) | 5.2µM* | 0% | -3% | -5% | -5% | i
O=C(NCc1ccccc1)c1cccn(Cc2ccccc2)c1=O | i | 13% | 0% | -2% | 0% | i
CC(=O)c1cn(Cc2ccc(C#N)cc2)c2ccccc12 | i | 9% | 7.3µM* | 0% | -3% | i
CC(C)(C)CC(C)(C)c1ccc(O)cc1 | nt | ? | 9% | nt | nt | nt
Cc1nc2cc(C(=O)N3CCC4(CC3)OCCO4)ccc2n1-c1ccc(Br)cc1 | i | 3% | 1% | 2% | 0% | i
Clc1ccccc1Cl | nt | -1% | -8% | nt | nt | nt
